In PubChem BioAssay AID1159580 (chemical genetic matrix, 2015):
In all, about 5,500 compounds went through this assay and about 2,000 (36%) were called active. Not shown: some 18% with an inconclusive outcome. No stated cut-off is given here; in the data, active means normalized growth mostly below about 0.91 (no sharp cut-off); inconclusive means no clear call, values can overlap the other calls; inactive means mostly above about 0.92. The list shows a part of the results.

Experiment: chemical genetic growth profiling, strain panel (AID 1159580);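 further: tested at 20 µM; growth read once vehicle control cultures reached saturation at 30 °C; 1 = growth at the plate median or of vehicle wells; lower values mean less growth of the strain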
Details: growth OD

Measured: normalized growth

CC1CCc2cc(F)cc3c(=O)c(C(=O)O)cn1c23 (configuration not stated)
inactive: S. cerevisiae deletion strains, locus YJR075W, strain HOC1, active compounds read low 0.967 | S. cerevisiae deletion strains, locus YKL009W, strain mrt4, active compounds read low 0.957 | S. cerevisiae deletion strains, locus YKL068W, active compounds read low 0.985 | S. cerevisiae deletion strains, locus YKL085W, strain MDH1 (second series), active compounds read low 0.974 | S. cerevisiae deletion strains, locus YKL085W, strain MDH1, active compounds read low 0.974 | S. cerevisiae deletion strains, locus YKL160W, strain elf1, active compounds read low 0.971 | S. cerevisiae deletion strains, locus YKL190W, strain CNB1, active compounds read low 0.991 | S. cerevisiae deletion strains, locus YKR001C, strain vps1, active compounds read low 0.998 | S. cerevisiae deletion strains, locus YKR026C, strain gcn3, active compounds read low 0.989 | S. cerevisiae deletion strains, locus YKR091W, strain srl3, active compounds read low 0.994 | S. cerevisiae deletion strains, locus YLL001W, strain dnm1, active compounds read low 0.966 | S. cerevisiae deletion strains, locus YLL026W, active compounds read low 0.995 | S. cerevisiae deletion strains, locus YLL041C, strain sdh2, active compounds read low 0.989 | S. cerevisiae deletion strains, locus YLR027C, strain aat2, active compounds read low 0.988 | S. cerevisiae deletion strains, locus YLR039C, strain RIC1, active compounds read low 0.892 | S. cerevisiae deletion strains, locus YLR058C, strain SHM2, active compounds read low 0.983 | S. cerevisiae deletion strains, locus YLR102C, strain apc9, active compounds read low 0.982 | S. cerevisiae deletion strains, locus YLR113W, strain HOG1, active compounds read low 0.955 | S. cerevisiae deletion strains, locus YLR221C, strain rsa3, active compounds read low 0.973 | S. cerevisiae deletion strains, locus YLR258W, strain gsy2, active compounds read low 0.982 | S. cerevisiae deletion strains, locus YLR262C, strain YPT6 (second series), active compounds read low 0.952 | S. cerevisiae deletion strains, locus YLR262C, strain YPT6, active compounds read low 0.867 | S. cerevisiae deletion strains, locus YLR268W, strain sec22, active compounds read low 0.894 | S. cerevisiae deletion strains, locus YLR320W, strain mms22, active compounds read low 0.972 | S. cerevisiae deletion strains, locus YLR330W, strain CHS5, active compounds read low 1.01 | S. cerevisiae deletion strains, locus YLR342W, strain FKS1 (second series), active compounds read low 0.978 | S. cerevisiae deletion strains, locus YLR342W, strain FKS1, active compounds read low 0.978 | S. cerevisiae deletion strains, locus YLR357W, strain rsc2, active compounds read low 0.923 | S. cerevisiae deletion strains, locus YLR370C, strain arc18, active compounds read low 0.991 | S. cerevisiae deletion strains, locus YLR371W, strain rom2, active compounds read low 0.965 | S. cerevisiae deletion strains, locus YLR384C, strain iki3, active compounds read low 0.985 | S. cerevisiae deletion strains, locus YLR418C, strain cdc73, active compounds read low 0.96 | S. cerevisiae deletion strains, locus YML016C, strain PPZ1, active compounds read low 0.986 | S. cerevisiae deletion strains, locus YML032C, strain rad52, active compounds read low 0.95 | S. cerevisiae deletion strains, locus YML120C, strain ndi1, active compounds read low 0.975 | S. cerevisiae deletion strains, locus YML124C, strain tub3, active compounds read low 0.994 | S. cerevisiae deletion strains, locus YMR058W, strain fet3, active compounds read low 0.998 | S. cerevisiae deletion strains, locus YMR078C, strain ctf18, active compounds read low 0.961 | S. cerevisiae deletion strains, locus YMR125W, strain sto1, active compounds read low 0.978 | S. cerevisiae deletion strains, locus YMR129W, active compounds read low 0.992 | S. cerevisiae deletion strains, locus YMR205C, strain PFK2, active compounds read low 0.968 | S. cerevisiae deletion strains, locus YMR223W, strain ubp8, active compounds read low 0.992 | S. cerevisiae deletion strains, locus YMR231W, strain pep5, active compounds read low 0.991 | S. cerevisiae deletion strains, locus YMR263W, strain SAP30, active compounds read low 0.964 | S. cerevisiae deletion strains, locus YMR307W, strain GAS1, active compounds read low 1.02 | S. cerevisiae deletion strains, locus YNL067W, strain RPL9B, active compounds read low 0.962 | S. cerevisiae deletion strains, locus YNL071W, strain lat1, active compounds read low 0.998 | S. cerevisiae deletion strains, locus YNL128W, strain TEP1, active compounds read low 0.976 | S. cerevisiae deletion strains, locus YNL153C, strain GIM3, active compounds read low 0.972 | S. cerevisiae deletion strains, locus YNL183C, strain NPR1, active compounds read low 0.904 | S. cerevisiae deletion strains, locus YNL209W, strain ssb2, active compounds read low 0.996 | S. cerevisiae deletion strains, locus YNL233W, strain BNI4, active compounds read low 0.968 | S. cerevisiae deletion strains, locus YNL248C, strain rpa49, active compounds read low 0.971 | S. cerevisiae deletion strains, locus YNL250W, strain rad50, active compounds read low 0.973 | S. cerevisiae deletion strains, locus YNL271C, strain bni1, active compounds read low 0.962 | S. cerevisiae deletion strains, locus YNL298W, strain CLA4, active compounds read low 0.957 | S. cerevisiae deletion strains, locus YNL307C, strain MCK1, active compounds read low 0.983 | S. cerevisiae deletion strains, locus YNL322C, strain KRE1 (second series), active compounds read low 0.995 | S. cerevisiae deletion strains, locus YNL322C, strain KRE1, active compounds read low 0.986 | S. cerevisiae deletion strains, locus YNR049C, strain mso1, active compounds read low 0.987 | S. cerevisiae deletion strains, locus YNR052C, strain pop2, active compounds read low 0.96 | S. cerevisiae deletion strains, locus YOL006C, strain TOP1, active compounds read low 0.947 | S. cerevisiae deletion strains, locus YOL012C, strain htz1 0.784 | S. cerevisiae deletion strains, locus YOL147C, strain pex11, active compounds read low 0.973 | S. cerevisiae deletion strains, locus YOR001W, strain rrp6, active compounds read low 0.968 | S. cerevisiae deletion strains, locus YOR061W, strain CKA2, active compounds read low 0.984 | S. cerevisiae deletion strains, locus YOR069W, strain VPS5, active compounds read low 0.977 | S. cerevisiae deletion strains, locus YOR070C, strain gyp1, active compounds read low 0.99 | S. cerevisiae deletion strains, locus YOR080W, strain dia2, active compounds read low 0.992 | S. cerevisiae deletion strains, locus YOR083W, strain WHI5, active compounds read low 0.969 | S. cerevisiae deletion strains, locus YOR106W, strain vam3, active compounds read low 0.947 | S. cerevisiae deletion strains, locus YOR136W, strain idh2, active compounds read low 0.98 | S. cerevisiae deletion strains, locus YOR144C, strain elg1, active compounds read low 0.975 | S. cerevisiae deletion strains, locus YOR184W, strain ser1, active compounds read low 0.959 | S. cerevisiae deletion strains, locus YOR231W, strain MKK1, active compounds read low 0.982 | S. cerevisiae deletion strains, locus YOR265W, strain rbl2, active compounds read low 0.982 | S. cerevisiae deletion strains, locus YOR270C, strain vph1, active compounds read low 0.959 | S. cerevisiae deletion strains, locus YOR290C, strain snf2, active compounds read low 0.955 | S. cerevisiae deletion strains, locus YOR316C, strain cot1, active compounds read low 0.97 | S. cerevisiae deletion strains, locus YPL051W, strain arl3, active compounds read low 0.984 | S. cerevisiae deletion strains, locus YPL055C, strain LGE1, active compounds read low 0.985 | S. cerevisiae deletion strains, locus YPL078C, strain atp4, active compounds read low 0.976 | S. cerevisiae deletion strains, locus YPL106C, strain sse1, active compounds read low 0.963 | S. cerevisiae deletion strains, locus YPL240C, strain hsp82, active compounds read low 0.974 | S. cerevisiae deletion strains, locus YPL241C, strain CIN2, active compounds read low 0.997 | S. cerevisiae deletion strains, locus YPL256C, strain CLN2, active compounds read low 0.974 | S. cerevisiae deletion strains, locus YPR119W, strain clb2, active compounds read low 0.973 | S. cerevisiae deletion strains, locus YPR141C, strain kar3, active compounds read low 0.961 | S. cerevisiae deletion strains, locus YPR163C, strain tif3, active compounds read low 0.974 | S. cerevisiae deletion strains, locus YPR167C, strain met16, active compounds read low 0.97 | S. cerevisiae deletion strains, strain wtn01, active compounds read low 0.95 | S. cerevisiae strains, strain wild type, active compounds read low 0.987
